Data as given in ChEMBL document CHEMBL3988442, “University of Dundee, Small-Polar-MMV Screening Library” (2021).
For some assays here: Potency and affinity values are given separately.

Legend:
Parameters in all cases: scale not given: direction of the effect not stated beside the values
[1] = target: Protein translocase subunit SecA (Escherichia coli (strain K12)) (UniProt P10408); test: Assay to Identify E. coli SecA ATPase Inhibitors; format: functional; conditions: 30 µM
[2] = target: T1, Ubiquitin-activating enzyme e1, putative (Leishmania donovani (strain BPK282A1)) (UniProt E9BSI1); test: Leishmania donovani Ubiquitin Activating Enzyme (LdE1); format: functional; conditions: 30 µM
T1 sequence (whole entry): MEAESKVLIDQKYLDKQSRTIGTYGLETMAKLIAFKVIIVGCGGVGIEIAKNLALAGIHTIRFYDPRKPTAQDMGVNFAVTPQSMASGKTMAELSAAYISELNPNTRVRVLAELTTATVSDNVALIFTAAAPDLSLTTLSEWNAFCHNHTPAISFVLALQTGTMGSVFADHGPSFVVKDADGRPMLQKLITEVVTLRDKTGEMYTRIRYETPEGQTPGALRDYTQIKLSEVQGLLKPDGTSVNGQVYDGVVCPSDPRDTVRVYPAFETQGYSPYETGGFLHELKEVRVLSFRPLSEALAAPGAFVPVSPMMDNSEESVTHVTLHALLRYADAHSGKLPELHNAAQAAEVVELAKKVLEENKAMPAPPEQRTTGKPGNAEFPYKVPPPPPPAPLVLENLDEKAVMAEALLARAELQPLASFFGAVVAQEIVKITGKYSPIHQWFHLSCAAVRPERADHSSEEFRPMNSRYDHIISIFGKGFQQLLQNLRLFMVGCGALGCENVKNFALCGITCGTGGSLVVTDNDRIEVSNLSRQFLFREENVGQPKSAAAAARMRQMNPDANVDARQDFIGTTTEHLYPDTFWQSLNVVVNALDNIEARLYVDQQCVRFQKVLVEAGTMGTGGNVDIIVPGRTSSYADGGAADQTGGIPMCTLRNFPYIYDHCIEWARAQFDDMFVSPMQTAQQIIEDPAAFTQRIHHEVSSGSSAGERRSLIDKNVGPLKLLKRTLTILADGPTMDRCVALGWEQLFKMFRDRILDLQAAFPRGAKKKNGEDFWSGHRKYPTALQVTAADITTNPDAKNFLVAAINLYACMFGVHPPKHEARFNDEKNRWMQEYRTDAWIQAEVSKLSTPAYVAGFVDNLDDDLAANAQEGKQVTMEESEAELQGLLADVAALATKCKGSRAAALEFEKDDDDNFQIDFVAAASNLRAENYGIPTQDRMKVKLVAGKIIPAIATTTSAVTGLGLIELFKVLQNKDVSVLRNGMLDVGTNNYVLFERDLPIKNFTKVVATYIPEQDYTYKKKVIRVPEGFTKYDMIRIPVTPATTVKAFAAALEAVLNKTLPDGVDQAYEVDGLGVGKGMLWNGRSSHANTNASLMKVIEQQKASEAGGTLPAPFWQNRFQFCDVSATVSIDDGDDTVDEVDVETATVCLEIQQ

[3] = target: AMP-activated protein kinase, AMPK (Homo sapiens) (UniProt P54646+O43741+P54619+Q9UGJ0+Q9Y478+Q13131+Q9UGI9); test: AMP-dependent Kinase enzyme assay. An in vitro enzyme assay that detects ADP turnover that is directly proportional to AMPK activity. This uses naive AMPK that is activated during the assay with MK-8722; format: functional; conditions: 30 µM
[4] = target: Sialic acid-binding Ig-like lectin 9 (Homo sapiens) (UniProt Q9Y336); test: Hs-Siglec9 ALPHAscreen SOP 20170721; conditions: 10 µM
Trypanosoma cruzi = test: Trypanosoma cruzi phosphomannomutase and mannose-1-phosphate guanylyltransferase assay; format: functional; conditions: 10 µM
[5] = target: T2, Arginase-2, mitochondrial (Homo sapiens) (UniProt P78540); test: in vitro enzyme assay to detect the production of urea directly proportional to the activity of Arginase II; format: functional; conditions: 33.3 µM; also: in the data most compounds retested in dose-response had high values
T2 sequence (whole entry): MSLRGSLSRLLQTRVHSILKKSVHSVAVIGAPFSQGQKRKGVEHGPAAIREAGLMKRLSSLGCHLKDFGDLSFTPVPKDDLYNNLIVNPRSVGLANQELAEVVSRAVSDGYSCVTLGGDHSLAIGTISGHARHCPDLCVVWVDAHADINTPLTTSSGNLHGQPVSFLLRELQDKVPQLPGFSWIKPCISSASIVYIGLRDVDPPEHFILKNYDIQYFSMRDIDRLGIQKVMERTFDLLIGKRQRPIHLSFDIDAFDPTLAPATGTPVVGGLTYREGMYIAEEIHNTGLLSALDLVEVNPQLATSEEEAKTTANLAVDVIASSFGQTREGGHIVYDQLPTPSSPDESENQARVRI

[6] = target: T3, Proteasome subunit beta (Trypanosoma cruzi) (UniProt O96673); test: Trypanosoma cruzi proteasome chymotrypsin-like activity (TcProtChymo) assay.; also: in the data most compounds retested in dose-response had high values; format: functional; conditions: 9.37 µM
T3 sequence (whole entry): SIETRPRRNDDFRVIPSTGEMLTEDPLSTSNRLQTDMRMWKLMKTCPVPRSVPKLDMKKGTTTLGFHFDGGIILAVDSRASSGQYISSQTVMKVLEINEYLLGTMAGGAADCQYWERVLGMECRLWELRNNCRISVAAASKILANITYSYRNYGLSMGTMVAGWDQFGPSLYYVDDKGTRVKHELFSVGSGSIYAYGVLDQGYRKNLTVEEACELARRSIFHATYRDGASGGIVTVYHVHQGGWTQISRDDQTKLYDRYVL

Homo sapiens = species: Homo sapiens; test: To identify inhibition of the IFN signalling (Jak-Stat) pathway via expression of an eGFP reporter gene under the control of an IFN-stimulated response element (ISRE) containing MxA promoter.; format: functional; conditions: 30 µM
[7] = target: T4, Tyrosyl-tRNA synthetase, putative (Trypanosoma cruzi (strain CL Brener)) (UniProt Q4DSP6); test: Trypanosoma cruzi tyrosyl tRNA synthetase (TcYRS) _High Tyrosine SOP; format: functional; conditions: 30 µM; also: in the data most compounds retested in dose-response had high values
T4 sequence (whole entry): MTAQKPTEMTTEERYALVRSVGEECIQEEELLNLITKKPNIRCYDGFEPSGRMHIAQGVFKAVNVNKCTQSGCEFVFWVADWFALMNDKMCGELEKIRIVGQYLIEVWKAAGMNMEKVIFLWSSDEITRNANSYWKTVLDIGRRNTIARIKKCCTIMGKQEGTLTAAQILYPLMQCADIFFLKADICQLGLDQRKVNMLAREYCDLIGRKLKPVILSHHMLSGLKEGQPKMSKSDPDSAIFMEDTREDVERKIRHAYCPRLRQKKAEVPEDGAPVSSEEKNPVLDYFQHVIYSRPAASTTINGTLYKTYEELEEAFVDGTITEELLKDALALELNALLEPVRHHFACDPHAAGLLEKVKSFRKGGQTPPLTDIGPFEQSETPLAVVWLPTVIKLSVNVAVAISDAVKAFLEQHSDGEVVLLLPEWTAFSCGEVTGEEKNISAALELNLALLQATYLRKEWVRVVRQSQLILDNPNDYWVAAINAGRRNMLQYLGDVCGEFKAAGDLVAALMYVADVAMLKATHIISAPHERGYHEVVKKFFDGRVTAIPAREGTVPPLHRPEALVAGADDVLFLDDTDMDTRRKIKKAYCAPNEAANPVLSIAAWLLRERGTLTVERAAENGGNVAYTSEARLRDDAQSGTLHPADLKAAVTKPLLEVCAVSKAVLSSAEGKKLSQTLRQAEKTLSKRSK

[8] = target: T4, Tyrosyl-tRNA synthetase, putative (Trypanosoma cruzi (strain CL Brener)); test: Trypanosoma cruzi tyrosyl tRNA synthetase (TcYRS) SOP; format: functional; conditions: 30 µM
[9] = target: Chromo domain-containing protein 1 (Saccharomyces cerevisiae (strain ATCC 204508 / S288c) (Baker's yeast)) (UniProt P32657); test: ScCHD-1 Enzyme Inhibition Assay; format: functional; conditions: 30 µM; also: in the data most compounds retested in dose-response had high values
Chain of Chromo domain-containing protein 1 (Saccharomyces cerevisiae (strain ATCC 204508 / S288c) (Baker's yeast)) (P32657 whole entry, the tested form may be a part): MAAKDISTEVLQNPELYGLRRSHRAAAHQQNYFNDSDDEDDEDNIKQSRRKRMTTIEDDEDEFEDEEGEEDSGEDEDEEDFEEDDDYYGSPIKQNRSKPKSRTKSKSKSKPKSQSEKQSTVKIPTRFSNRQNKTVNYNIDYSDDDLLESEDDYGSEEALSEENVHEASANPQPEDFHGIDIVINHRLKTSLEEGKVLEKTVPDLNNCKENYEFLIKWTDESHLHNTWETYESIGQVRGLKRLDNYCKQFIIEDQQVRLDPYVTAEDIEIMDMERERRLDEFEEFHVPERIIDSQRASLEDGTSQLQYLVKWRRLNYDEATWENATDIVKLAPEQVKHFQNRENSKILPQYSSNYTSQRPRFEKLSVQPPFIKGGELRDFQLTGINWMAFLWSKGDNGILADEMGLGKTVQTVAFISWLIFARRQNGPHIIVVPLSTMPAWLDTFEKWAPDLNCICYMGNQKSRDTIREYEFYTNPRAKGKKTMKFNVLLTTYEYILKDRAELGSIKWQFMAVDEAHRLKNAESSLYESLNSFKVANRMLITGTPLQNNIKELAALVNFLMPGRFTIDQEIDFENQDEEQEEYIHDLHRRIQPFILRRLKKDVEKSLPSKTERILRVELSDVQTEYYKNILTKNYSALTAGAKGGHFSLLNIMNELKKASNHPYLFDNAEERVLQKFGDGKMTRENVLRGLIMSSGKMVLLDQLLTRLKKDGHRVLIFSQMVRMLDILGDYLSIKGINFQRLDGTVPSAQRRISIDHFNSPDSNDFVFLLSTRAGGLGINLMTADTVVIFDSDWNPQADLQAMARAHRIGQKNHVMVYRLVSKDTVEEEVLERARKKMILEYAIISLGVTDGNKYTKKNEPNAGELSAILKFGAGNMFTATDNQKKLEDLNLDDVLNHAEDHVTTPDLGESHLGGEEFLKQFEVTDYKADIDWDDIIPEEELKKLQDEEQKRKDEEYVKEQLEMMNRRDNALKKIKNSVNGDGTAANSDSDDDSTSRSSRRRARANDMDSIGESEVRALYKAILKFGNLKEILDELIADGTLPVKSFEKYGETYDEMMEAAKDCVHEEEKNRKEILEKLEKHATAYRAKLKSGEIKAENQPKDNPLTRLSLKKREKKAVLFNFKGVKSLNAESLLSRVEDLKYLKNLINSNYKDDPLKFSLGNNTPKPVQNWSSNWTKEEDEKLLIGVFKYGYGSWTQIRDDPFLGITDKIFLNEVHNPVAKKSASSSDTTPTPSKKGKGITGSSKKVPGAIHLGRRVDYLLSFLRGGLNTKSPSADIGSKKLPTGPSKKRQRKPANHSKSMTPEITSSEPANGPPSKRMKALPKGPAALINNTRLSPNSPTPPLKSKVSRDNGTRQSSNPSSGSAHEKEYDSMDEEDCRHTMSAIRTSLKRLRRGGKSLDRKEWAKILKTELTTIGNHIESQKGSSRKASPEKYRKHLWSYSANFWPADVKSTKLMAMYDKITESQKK

Chain of Sialic acid-binding Ig-like lectin 9 (Homo sapiens) (Q9Y336 whole entry): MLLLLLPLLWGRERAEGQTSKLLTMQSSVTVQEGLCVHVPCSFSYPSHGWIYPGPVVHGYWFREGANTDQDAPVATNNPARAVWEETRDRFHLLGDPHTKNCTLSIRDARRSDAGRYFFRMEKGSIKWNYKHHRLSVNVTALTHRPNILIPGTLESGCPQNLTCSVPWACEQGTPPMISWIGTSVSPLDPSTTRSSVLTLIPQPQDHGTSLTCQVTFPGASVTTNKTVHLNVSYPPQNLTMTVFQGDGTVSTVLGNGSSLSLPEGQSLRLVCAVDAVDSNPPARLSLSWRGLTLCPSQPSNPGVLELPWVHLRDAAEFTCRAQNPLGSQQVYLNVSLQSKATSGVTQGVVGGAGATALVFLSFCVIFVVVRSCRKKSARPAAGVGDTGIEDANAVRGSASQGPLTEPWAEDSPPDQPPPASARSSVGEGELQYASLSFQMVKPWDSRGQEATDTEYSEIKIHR
Chain of Protein translocase subunit SecA (Escherichia coli (strain K12)) (P10408 whole entry): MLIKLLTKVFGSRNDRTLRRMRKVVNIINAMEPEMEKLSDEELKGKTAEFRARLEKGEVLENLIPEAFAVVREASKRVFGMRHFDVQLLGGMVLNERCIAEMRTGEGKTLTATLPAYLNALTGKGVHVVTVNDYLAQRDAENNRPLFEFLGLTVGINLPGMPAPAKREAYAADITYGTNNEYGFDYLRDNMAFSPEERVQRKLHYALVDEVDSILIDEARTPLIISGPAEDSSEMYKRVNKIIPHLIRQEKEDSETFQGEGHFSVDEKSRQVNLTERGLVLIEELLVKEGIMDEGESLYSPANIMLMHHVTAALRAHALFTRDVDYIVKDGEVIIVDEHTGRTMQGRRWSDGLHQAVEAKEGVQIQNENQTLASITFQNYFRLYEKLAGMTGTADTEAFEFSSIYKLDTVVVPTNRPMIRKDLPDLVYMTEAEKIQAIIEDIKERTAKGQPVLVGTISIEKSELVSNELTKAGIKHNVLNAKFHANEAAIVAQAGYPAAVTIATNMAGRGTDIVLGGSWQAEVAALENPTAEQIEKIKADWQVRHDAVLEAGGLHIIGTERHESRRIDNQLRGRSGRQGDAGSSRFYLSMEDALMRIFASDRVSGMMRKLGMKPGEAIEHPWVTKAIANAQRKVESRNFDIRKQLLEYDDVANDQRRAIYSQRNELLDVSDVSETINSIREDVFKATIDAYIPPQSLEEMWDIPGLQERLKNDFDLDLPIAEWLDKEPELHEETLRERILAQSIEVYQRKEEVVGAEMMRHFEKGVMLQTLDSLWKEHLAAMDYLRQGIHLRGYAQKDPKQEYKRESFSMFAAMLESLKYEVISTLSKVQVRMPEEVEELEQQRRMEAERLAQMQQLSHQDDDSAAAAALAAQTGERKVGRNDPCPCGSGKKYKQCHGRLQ

SMILES	Percent Effect [1] [%]	Percent Effect [2] [%]	Percent Effect [3] [%]	Percent Effect [4] [%]	Percent Effect (Trypanosoma cruzi) [%]	Percent Effect [5] [%]	Percent Effect [6] [%]	Percent Effect (Homo sapiens) [%]	Percent Effect [7] [%]	Percent Effect [8] [%]	Percent Effect [9] [%]
c1ccc(C2CCCN2Cc2nnnn2C2CC2)cc1 (configuration not stated)	-4.62	-6.94	-1.81	-5.25	-3.01	-1.32	9.12	-12.1	3.16	0	7.75
C[C@H]1C[C@@H]2CCN(C(=O)c3cccn3C)C[C@H]2O1	-0.284	10.8	2.27	-5.58	-8.89	6.69	17.5	3.63	-1.08	5.13	-0.358
CC(C)N1CCC(NCc2cccnc2N(C)Cc2ccccc2)CC1	-6.5	5.33	-5.44	0.0952	0.0974	1.04	4.01	-2.28	1.64	6.17	-5.77
O=C(NCCN1CCNCC1)c1c(O)c2ccccc2[nH]c1=O	1.56	12	11	-7.32	-9.23	-14.3	20.1	26.5	0	5.13	-9.61
COc1ncccc1C(=O)N1CCC(c2nnc(C3CC3)o2)CC1	-1.83	10.4	11.3	3.07	-5.82	16.1	9.75	-6.69	4.23	11.5	-9.2
Fc1cccc(-c2nc(CN3CCOC(Cn4cccn4)C3)co2)c1 (configuration not stated)	-5.98	2.7	-6.81	3.19	-2.36	4.81	4.68	-1.08	7.39	6.17	-3.05
CCC(CC)c1cc(CNC(=O)N2CCCC(N(C)C)C2)on1 (configuration not stated)	-3.85	8.11	-7.08	17.6	6.55	0.248	12.8	7.88	6.45	13.6	-6.35
Cc1ccc(C)c(-c2csc(N)c2C#N)c1	-2.81	-1.33	-2.97	7.24	0.589	-10	4.99	14.2	-12.7	-12.8	2.05
Cc1cc(C)c(CNC(=O)NCC(O)c2cccc(F)c2)c(=O)[nH]1 (configuration not stated)	-7	7.89	0.0351	13.9	-0.0934	-3.96	7.36	7.32	9.36	13.6	-1.76
CCCc1n[nH]c(C2CN(Cc3nnc(C4CC4)o3)CCO2)n1 (configuration not stated)	-3.64	5.06	-4.65	2.18	4.25	-1.9	-0.409	3.77	3.45	8.86	-0.679
CNc1cc(CNC(=O)c2ccccc2)nc(-c2ccncc2)n1	-5.75	9.46	9.36	-2.66	3.56	-71.7	15.8	1.41	5.38	14.3	-13.8
Cc1cnc(CNc2c(F)cccc2-n2cccn2)o1	3.66	12.5	-4.76	5.6	-8.46	2.65	13.7	5.49	4.21	5.13	101
CCc1noc(C)c1C(=O)N1CCCC1Cn1cc(C)cn1 (configuration not stated)	-3.44	15.8	8.82	-9.39	-10.4	0	3.64	-1.17	2.46	1.24	-10.2
CCCC(=O)Nc1sc(C(=O)OCC)c(C)c1C#N	0.0516	7.79	24.2	-8.77	-5.42	8.39	10.4	-0.547	1.06	16.7	-3.68
O=C([C@@H]1CC[C@@H]2[C@@H](CCN2Cc2ccoc2)O1)N1CCCC1	-5.35	13.5	-5.44	27.1	0.684	4.71	17.9	-10.1	7.53	13.6	-3.6
CCCc1noc(CN2CCCC2c2ccsc2)n1 (configuration not stated)	-2.78	-10.1	-1.69	-2.76	1.04	-8.37	3.19	11.1	0.493	1.27	6.54
CCc1nc(CC(=O)N2CCOCC2c2ncon2)cs1 (configuration not stated)	-0.574	-2.7	-3.99	-2.13	-3.99	1.29	5.75	-8.37	0	-1.22	2.33
Cn1ccnc1CN(CCCO)C1CCCc2ccccc21 (configuration not stated)	-5.87	5.26	3.03	9.71	0.876	-2.37	3.55	18.1	3.19	7.79	-0.447
O=C(c1csc(Br)c1)N1CCCC(n2ccnc2)C1 (configuration not stated)	-3.43	11.4	-1.54	-8.98	2.56	-5.38	2.74	-8.54	2.08	12.7	54.1
CC(C)(CNC(=O)CCOc1cccc(F)c1)C(N)=O	-1.29	7.89	1.89	3.39	-7.14	3.06	10.5	12	5.39	12.2	-1.57
Cc1nn(C)c(C)c1C1CCCN1C(=O)c1ccc(NC2CC2)nc1 (configuration not stated)	-1.33	16.2	-3.14	10.9	0.464	-4.25	5.92	22.6	7.92	18.3	-2.71
Cc1ccc(CNCc2nnc3n2CCCC3C(F)(F)F)s1 (configuration not stated)	-1.65	8	-7.92	8.27	5.36	4.69	18	11.4	9.29	21	-5.37
